# Where a name gives a salt, the structure may show the parent alone.
# System: replication-induced senescent mouse newborn dermal fibroblasts (NBF)
# Experiment: relative cell viability of senescent cells (fraction); higher = less killing of senescent cells
# Details: 1 µM; 3 days
# Experimental: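 Replication-induced senescent newborn mouse skin fibroblasts (NBFs) in 24-well plates were treated with a Selleck FDA-approved drug library at 1 µM for 3 days.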
row,SMILES,relative cell viability
1,CN1c2ccccc2C(NCCCCCCC(=O)O)c2ccc(Cl)cc2S1(=O)=O (stereo not drawn) [Tianeptine sodium],0.946
2,COc1cc2c(cc1OC)C1CC(=O)C(CC(C)C)CN1CC2 (stereo not drawn) [Tetrabenazine (Xenazine)],1.04
3,C[C@]12Cc3c[nH]nc3C[C@@H]1CC[C@@H]1[C@@H]2CC[C@@]2(C)[C@H]1CC[C@]2(C)O [Stanozolol],0.136
4,CN(C)[C@@H]1C(=O)C(C(N)=O)=C(O)[C@@]2(O)C(=O)C3=C(O)c4c(O)cccc4[C@@](C)(O)[C@H]3[C@H](O)[C@@H]12 [Oxytetracycline (Terramycin)],1.01
5,CN1[C@@H]2C[C@@H](OC(=O)[C@H](CO)c3ccccc3)C[C@H]1[C@@H]1O[C@@H]12 [Scopolamine HBr],1.03
6,COc1ccc(C(CN(C)C)C2(O)CCCCC2)cc1 (stereo not drawn) [Venlafaxine HCl],1.03
7,Cn1cc(C2=C(c3cn(C4CCN(Cc5ccccn5)CC4)c4ccccc34)C(=O)NC2=O)c2ccccc21,0.523
8,C=C1C[C@@H]2[C@H](CC[C@]3(C)C(=O)CC[C@@H]23)[C@@]2(C)C=CC(=O)C=C12 [Exemestane],1.08
9,CC(O)(CS(=O)(=O)c1ccc(F)cc1)C(=O)Nc1ccc(C#N)c(C(F)(F)F)c1 (stereo not drawn) [Bicalutamide],0.913
10,CN(C)C(=O)Oc1ccc[n+](C)c1 [Pyridostigmine Bromide],1.19
11,Cn1c(CCCC(=O)O)nc2cc(N(CCCl)CCCl)ccc21 [Bendamustine HCl],0.999
12,CCC1(c2ccc(N)cc2)CCC(=O)NC1=O (stereo not drawn) [Aminoglutethimide],0.889
13,C[C@]12CC[C@H]3[C@@H](CC[C@@]45O[C@@H]4C(O)=C(C#N)C[C@]35C)[C@@H]1CC[C@@H]2O [Trilostane],0.778

# Source: the supplement of paper PMC7184167
